From PubChem BioAssay AID1117292 (Broad Institute, 2014)
Measured potencies and affinities stand elsewhere. Inconclusive results are not listed. Active and inactive are the calls of the source.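 How the source made its calls: active means compound whose fitted half-maximal dose for signal loss lies within twice the top dose in every replicate test; inconclusive means tests disagree, or flat partial signal loss or poor fit; inactive means every test inactive, flat, rising or too weak.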

The compounds below were run against Endoplasmic reticulum aminopeptidase 1 (Homo sapiens) (UniProt Q9NZ08) (assay: ERAP1 enzyme inhibitors, dose response, biochemical, fluorescence plate reader, dry powder (AID 1117292)). Conditions: purified ERAP1, Leu-AMC fluorescence, 60 min; series mostly up to 50 µM; activity change, negative = inhibition: at the top concentration.
Chain of Endoplasmic reticulum aminopeptidase 1 (Homo sapiens) (Q9NZ08 whole entry, looked up): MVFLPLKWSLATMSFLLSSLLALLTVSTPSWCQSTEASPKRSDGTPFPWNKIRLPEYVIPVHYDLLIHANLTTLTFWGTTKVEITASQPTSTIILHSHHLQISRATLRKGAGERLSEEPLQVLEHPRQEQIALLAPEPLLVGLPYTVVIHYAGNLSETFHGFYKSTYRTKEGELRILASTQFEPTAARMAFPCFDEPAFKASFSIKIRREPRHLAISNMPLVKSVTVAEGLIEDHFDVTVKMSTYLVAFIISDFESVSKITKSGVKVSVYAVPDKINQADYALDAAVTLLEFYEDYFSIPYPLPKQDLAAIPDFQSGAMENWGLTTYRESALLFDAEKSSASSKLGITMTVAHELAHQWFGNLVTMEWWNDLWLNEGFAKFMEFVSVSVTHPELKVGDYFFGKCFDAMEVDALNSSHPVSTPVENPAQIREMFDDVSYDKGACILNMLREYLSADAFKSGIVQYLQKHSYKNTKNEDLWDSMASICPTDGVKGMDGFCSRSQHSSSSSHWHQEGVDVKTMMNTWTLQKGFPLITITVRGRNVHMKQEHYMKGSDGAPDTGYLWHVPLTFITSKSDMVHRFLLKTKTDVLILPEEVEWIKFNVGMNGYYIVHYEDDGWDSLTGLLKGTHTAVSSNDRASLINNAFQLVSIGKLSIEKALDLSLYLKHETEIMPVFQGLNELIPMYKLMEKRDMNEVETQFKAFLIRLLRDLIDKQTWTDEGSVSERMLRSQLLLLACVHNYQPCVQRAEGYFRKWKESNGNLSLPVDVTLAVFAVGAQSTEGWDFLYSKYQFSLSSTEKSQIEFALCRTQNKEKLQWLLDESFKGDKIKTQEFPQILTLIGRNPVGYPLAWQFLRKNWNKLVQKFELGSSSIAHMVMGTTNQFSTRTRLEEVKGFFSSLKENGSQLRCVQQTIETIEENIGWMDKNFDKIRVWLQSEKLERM

Activity change, negative = inhibition, inactive:
CC(=O)N1CCN(C(=O)C2(NC(=O)Nc3ccc(C(C)C)cc3)CCCCC2)CC1 25.4%, Cc1ccc(NC(=O)NC2(C(=O)N3CCN(c4ccccc4)CC3)CCCCC2)cc1 4.16%, O=C(Nc1cc(C(F)(F)F)ccc1N1CCCCC1)c1ccc(S(=O)(=O)O)cc1 28%, CC(=O)N1CCN(C(=O)C2(NC(=O)Nc3ccc(C)cc3)CC2)CC1 -21.3%, COc1ccc(C(=O)Nc2cc(C(F)(F)F)ccc2N2CCCC2)cc1S(=O)(=O)O -4.72%, O=S(=O)(Nc1cc(C(F)(F)F)ccc1N1CCCCC1)c1ccccc1 -1.32%, O=S(=O)(Nc1cc(C(F)(F)F)ccc1N1CCCCC1)c1ccc(C(F)(F)F)cc1 9.19%, CC(=O)N1CCN(C(=O)[C@@H]2CCN2C(=O)Nc2ccc(C)cc2)CC1 -14.6%, N#Cc1ccc(S(=O)(=O)Nc2cc(C(F)(F)F)ccc2N2CCCCC2)cc1 26%, O=[N+]([O-])c1ccc(S(=O)(=O)Nc2cc(C(F)(F)F)ccc2N2CCCCC2)c([N+](=O)[O-])c1 -9.84%, O=S(=O)(Nc1cc(C(F)(F)F)ccc1N1CCCCC1)c1ccc(Cl)cc1 13.4%, COc1cccc(NC(=O)NC2(C(=O)N3CCN(C(C)=O)CC3)CCCCC2)c1 14.7%, O=S(=O)(Nc1cc(C(F)(F)F)ccc1N1CCCCC1)c1ccc(Br)cc1 24.4%, COc1ccc(C(=O)O)cc1S(=O)(=O)Nc1cc(C(F)(F)F)ccc1N(C)C 104%, O=S(=O)(Nc1cc(C(F)(F)F)ccc1N1CCCCC1)c1cc(Cl)cc(Cl)c1 15.8%, CC(=O)N1CCN(C(=O)C2(NC(=O)Nc3ccc(C(F)(F)F)cc3)CCCC2)CC1 26.2%
